The nature of test [1]: Nuclear factor erythroid 2-related factor 2/antioxidant responsive element (Nrf2/ARE) small molecule agonists: qHTS cell viability counter screen in human keratinocytes (AID 1919968; active = well fitted curve in the direction sought with a large enough effect in the repeat runs; an effect the other way counts as inactive or inconclusive; note: nearly all actives have a fitted effect of over 55% in size; note: potency is the fitted concentration of half-maximal effect). The procedure, abridged:
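Cells of the KeratinoSens line were plated at 1,500 per well and left for 5 h before compound transfer from DMSO stocks. After a 23 h incubation (37 C, 5% CO2), CellTiter-Fluor was added. Signal was taken as fluorescence intensity 1 h later.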
(In general: In qHTS, concentration-response curves come from the screen itself.)

The target in test [2] is KiSS-1 receptor (Homo sapiens) (UniProt Q969F8). The test can be described thus: Human kisspeptin (KISS1R) small molecule agonists, calcium flux assay in KISS1R-HEK293 cells (AID 1920064; active = well fitted curve in the direction sought with a large enough effect in the repeat runs; an effect the other way counts as inactive or inconclusive). The essentials: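 Cell line: HEK293, stable human KISS1R. Dye loading 1 h at 37 C after 18 h culture. Read: kinetic fluorescence, 480/540 nm, 3 min at 1 s intervals.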
In general terms: A change in cytosolic calcium serves as a functional read-out for many receptors and channels.

Test [3] in a line: G protein-coupled receptor (GPCR) small molecule agonists, calcium flux assay: HEK293 wild type cell line counter screen (AID 1920065). The procedure, abridged:
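Tox21 10K compounds, 15 concentrations each in triplicate, pin-transferred in DMSO onto dye-loaded cells; kinetic read at 480/540 nm for 3 min, 1 s intervals.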

Test [4] is described as follows: p53 small molecule agonists, cell-based qHTS assay with human liver microsomes: qHTS cell viability counter screen (AID 1963579). Note: nearly all actives have a fitted effect of over 45% in size. The essentials: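 p53RE-bla cells, 4,000/well, dosed 5 hours after plating, with human liver microsomes (0.5 mg/mL final) plus NADPH (0.5 mg/mL final), 16 hours at 37 C. Viability read as CellTiter-Glo luminescence after 30 min at room temperature.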

The nature of test [5]: p53 small molecule agonists, cell-based qHTS assay with rat liver microsomes: qHTS cell viability counter screen (AID 1963580). Note: nearly all actives have a fitted effect of over 45% in size. The procedure, abridged:
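Counter screen for cytotoxicity under metabolic activation: rat liver microsomes and NADPH, 0.5 mg/mL final each, added with compounds to p53RE-bla HCT-116 cells; 16 h at 37 C, then ATP luminescence read.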

The nature of test [6]: cAMP Responsive Elements (CRE) small molecule agonists, cell-based qHTS assay (AID 1963590). The procedure, abridged:
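HEK 293T cells stably bearing CRE-bla were plated at 2,000 cells per well and rested 18 h. Compounds, positive controls or DMSO were added for 3 h at 37 C. LiveBLAzer B/G substrate was then loaded for 2 h at room temperature.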

For test [7], the target named is Beta-2 adrenergic receptor (Homo sapiens) (UniProt P07550). Nature of the test: Adrenergic beta2 receptor (ADRB2) small molecule agonists, cell-based qHTS assay (AID 1963593).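 Note: CHO cells stably overexpressing human ADRB2.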 The procedure, abridged:
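CHO cells stably over-expressing ADRB2 were plated overnight at 37C, then dosed with compounds plus a stimulation mix containing 100uM IBMX and 25uM Ro-20-1724 for 0.5hr at room temperature. cAMP was measured by HTRF competition, 1hr.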

Test [8] concerns the target D(2) dopamine receptor (Homo sapiens) (UniProt P14416). Nature of the test: Dopamine D2 receptor (DRD2) small molecule agonists, cell-based qHTS assay (AID 1963594). Note: nearly all actives have a fitted effect of over 35% in size. The essentials: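 HEK293 cells stably expressing DRD2 were cultured 24 h at 37 C, then given Ro20-1724 (0.1 mM final) and compounds for 10 min at room temperature. NKH477 (200nM) was then added for 30 min. cAMP was read by HTRF.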

Test [9] shares this target. The test can be described thus: Dopamine D2 receptor (DRD2) small molecule antagonists, cell-based qHTS assay (AID 1963595; active = well fitted inhibition curve with a large enough effect in the signal ratio in the repeat runs, with a control signal flat; the % refers to the signal ratio). The essentials: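 Stable D2 receptor HEK293 line, 24 h after seeding. Compound preincubated 10 min, then quinpirole (12 nM) with forskolin analogue NKH477 (200 nM), 30 min, room temperature. Detection by time-resolved FRET of cAMP.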
The target in test [10] is Gonadotropin-releasing hormone receptor (Homo sapiens) (UniProt P30968). The test can be described thus: Human gonadotropin-releasing hormone receptor (GnRHR) small molecule agonists, calcium flux assay in GnRHR-HEK293 cells (AID 1920063). Note: nearly all actives have a fitted effect of over 35% in size. The essentials: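 Compounds dissolved in DMSO are pin-transferred onto dye-loaded GnRHR-HEK293 cells, which were seeded 18 h before at 37 C/5% CO2. Calcium signal is read as fluorescence intensity at 1 s intervals for 3 min.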

Test [11] can be described thus: p53 small molecule agonists, cell-based qHTS assay with human liver microsomes (AID 1963577). The procedure, abridged: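 p53RE-bla cells, 4,000/well, compound added after 5 h, with human liver microsomes 0.5 mg/mL and NADPH 0.5 mg/mL final; 16 h at 37 C, then LiveBLAzer 2 h RT, fluorescence.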
Test [12] is described as follows: p53 small molecule agonists, cell-based qHTS assay with rat liver microsomes (AID 1963578). The essentials:
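p53RE-bla cells, 4,000/well, pre-incubated 5 h, then given compounds plus rat liver microsomes (0.5 mg/mL final) and NADPH (0.5 mg/mL final). Incubation 16 h at 37 C; beta-lactamase reporter read by LiveBLAzer fluorescence after 2 h at room temperature.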

Test [13] in a line: p53 small molecule agonists, cell-based qHTS assay: qHTS cell viability counter screen (AID 1963581). Note: nearly all actives have a fitted effect of over 45% in size. The procedure, abridged: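 ATP content measured by luminescence in HCT-116 p53RE-bla cells treated 16 h at 37 C, same wells as the reporter screen.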
The nature of test [14]: p53 small molecule agonists, cell-based qHTS assay (AID 1963582; active = well fitted activation curve with a large enough effect in the signal ratio in the repeat runs, not every such curve was filed as active; the % refers to the signal ratio). The essentials:
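16 h compound exposure (37 C) of p53 response element–bla cells, preceded by 5 h recovery at 37 C/5% CO2; read-out via LiveBLAzer B/G FRET substrate, 2 h RT, fluorescence intensity.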

For test [15], the target named is 5-hydroxytryptamine receptor 2A (Homo sapiens) (UniProt P28223). The test can be described thus: 5-hydroxytryptamine receptor 2A (HTR2A) small molecule agonists, cell-based qHTS assay (AID 1963587). Note: nearly all actives have a fitted effect of over 30% in size. The procedure, abridged:
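HTR2A-CHO cells, plated 18 h at 37 C/5% CO2, dye-loaded 1 h at 37 C; compounds in DMSO added by pin tool (agonist mode). Intracellular calcium flux read as kinetic fluorescence on FDSS over 2 min at 1 s intervals.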

Test [16] deals with Muscarinic acetylcholine receptor M1 (Homo sapiens) (UniProt P11229). Nature of the test: Cholinergic receptor muscarinic 1 (CHRM1) small molecule antagonists, cell-based qHTS assay (AID 1963588). Note: nearly all actives have a fitted effect of over 40% in size. The procedure, abridged:
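Compounds were tested at 15 concentrations in three independent runs. Dye-loaded CHRM1-CHO cells were exposed 5 min at room temperature before stimulation by acetylcholine added at 50nM. Intracellular calcium was read kinetically on FDSS for 3 min.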

For test [17] the target is unchanged. The test can be described thus: Cholinergic receptor muscarinic 1 (CHRM1) small molecule agonists, cell-based qHTS assay (AID 1963589). Note: nearly all actives have a fitted effect of over 35% in size. The essentials:
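Homogeneous fluorescence calcium flux, agonist mode. Human M1-expressing CHO cells; compound dosed at 15 concentrations, three independent runs; signal sampled every 1 sec.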

Test [18] in a line: cAMP Responsive Elements (CRE) small molecule antagonists, cell-based qHTS assay (AID 1963591; active = well fitted inhibition curve with a large enough effect in the signal ratio in the repeat runs, not every such curve was filed as active; the % refers to the signal ratio). The procedure, abridged: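 First, CRE-bla HEK293T cells settled 18 h at 37 C. Next, compound and 0.25 uM final NKH477 were applied for 3 h. Last, LiveBLAzer B/G substrate was loaded for 2 h at room temperature.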
Test [19] has as its target Beta-2 adrenergic receptor (Homo sapiens) (UniProt P07550). The test can be described thus: Adrenergic beta2 receptor (ADRB2) small molecule antagonists, cell-based qHTS assay (AID 1963592). Note: series mostly up to about 92 µM; nearly all actives have a fitted effect of over 50% in size. The essentials:
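Assay format: CHO-ADRB2 cells, 18-20hr seeding at 37C/5% CO2, then compound plus 1nM isoproterenol agonist mix for 0.5hr RT. Homogeneous time-resolved fluorescence cAMP detection after 1hr, expressed as 665/615 nm ratio.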

Test [20] concerns the target 5-hydroxytryptamine receptor 2A (Homo sapiens) (UniProt P28223). The test can be described thus: 5-hydroxytryptamine receptor 2A (HTR2A) small molecule antagonists, cell-based qHTS assay (AID 1963586). Note: nearly all actives have a fitted effect of over 45% in size. The essentials: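 CHO cells stably expressing human HTR2A were plated for 18 h at 37 C, then loaded with calcium dye for 1 h. Compounds were preincubated 5 min at room temperature before DOI (4 nM solution) was added. Kinetic fluorescence was read for 3 min.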

Inconclusive results are not listed. Some compounds were tested as several samples or in several runs, with calls that do not always agree. Active and inactive are the calls of the source. Unless noted, calls come from the whole dose curve.

Chain of Beta-2 adrenergic receptor (Homo sapiens) (P07550 whole entry, looked up): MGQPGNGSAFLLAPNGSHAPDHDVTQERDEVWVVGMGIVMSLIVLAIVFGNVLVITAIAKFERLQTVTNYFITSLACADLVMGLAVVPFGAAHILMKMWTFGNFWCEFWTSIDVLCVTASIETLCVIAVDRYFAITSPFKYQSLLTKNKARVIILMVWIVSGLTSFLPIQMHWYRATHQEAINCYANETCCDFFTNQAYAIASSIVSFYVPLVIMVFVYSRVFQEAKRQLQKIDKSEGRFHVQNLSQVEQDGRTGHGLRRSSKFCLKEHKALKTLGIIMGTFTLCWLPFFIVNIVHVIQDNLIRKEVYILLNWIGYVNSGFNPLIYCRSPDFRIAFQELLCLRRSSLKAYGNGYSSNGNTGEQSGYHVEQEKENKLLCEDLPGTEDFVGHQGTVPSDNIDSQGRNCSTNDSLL
Chain of 5-hydroxytryptamine receptor 2A (Homo sapiens) (P28223 whole entry, looked up): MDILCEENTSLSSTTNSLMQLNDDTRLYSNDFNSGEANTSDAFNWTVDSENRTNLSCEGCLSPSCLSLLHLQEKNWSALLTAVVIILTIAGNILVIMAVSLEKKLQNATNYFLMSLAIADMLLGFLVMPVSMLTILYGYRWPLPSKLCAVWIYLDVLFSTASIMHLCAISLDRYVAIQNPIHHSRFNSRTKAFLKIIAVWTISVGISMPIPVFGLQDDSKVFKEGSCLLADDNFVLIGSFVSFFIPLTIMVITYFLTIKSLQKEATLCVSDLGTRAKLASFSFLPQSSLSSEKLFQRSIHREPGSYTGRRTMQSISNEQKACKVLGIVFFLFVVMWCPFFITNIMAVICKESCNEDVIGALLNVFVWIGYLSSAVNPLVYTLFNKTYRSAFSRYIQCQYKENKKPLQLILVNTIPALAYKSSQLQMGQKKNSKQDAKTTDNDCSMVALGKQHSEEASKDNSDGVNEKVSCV
Chain of KiSS-1 receptor (Homo sapiens) (Q969F8 whole entry, looked up): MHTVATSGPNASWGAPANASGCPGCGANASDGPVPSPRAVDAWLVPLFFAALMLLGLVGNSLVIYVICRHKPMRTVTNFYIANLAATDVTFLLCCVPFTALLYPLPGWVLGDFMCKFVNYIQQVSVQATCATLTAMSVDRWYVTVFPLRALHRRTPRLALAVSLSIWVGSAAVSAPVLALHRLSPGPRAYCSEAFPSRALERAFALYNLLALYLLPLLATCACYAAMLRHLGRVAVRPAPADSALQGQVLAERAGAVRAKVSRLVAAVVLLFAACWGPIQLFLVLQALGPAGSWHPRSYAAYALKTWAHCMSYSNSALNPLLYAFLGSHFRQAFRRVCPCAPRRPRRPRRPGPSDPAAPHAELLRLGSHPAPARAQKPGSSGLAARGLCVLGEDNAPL
Chain of Muscarinic acetylcholine receptor M1 (Homo sapiens) (P11229 whole entry, looked up): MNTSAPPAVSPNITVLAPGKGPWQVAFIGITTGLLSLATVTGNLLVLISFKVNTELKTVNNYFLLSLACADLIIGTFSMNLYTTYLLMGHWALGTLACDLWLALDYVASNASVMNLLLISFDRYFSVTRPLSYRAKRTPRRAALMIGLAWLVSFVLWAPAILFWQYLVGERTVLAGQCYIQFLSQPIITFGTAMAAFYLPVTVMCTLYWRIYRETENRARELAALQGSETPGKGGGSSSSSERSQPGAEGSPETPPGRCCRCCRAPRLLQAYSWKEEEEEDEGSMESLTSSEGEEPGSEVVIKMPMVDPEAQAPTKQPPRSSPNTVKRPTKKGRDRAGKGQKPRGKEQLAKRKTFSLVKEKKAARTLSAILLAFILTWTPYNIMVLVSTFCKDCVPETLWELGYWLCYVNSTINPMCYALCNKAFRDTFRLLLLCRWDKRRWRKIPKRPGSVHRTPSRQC
Chain of Gonadotropin-releasing hormone receptor (Homo sapiens) (P30968 whole entry, looked up): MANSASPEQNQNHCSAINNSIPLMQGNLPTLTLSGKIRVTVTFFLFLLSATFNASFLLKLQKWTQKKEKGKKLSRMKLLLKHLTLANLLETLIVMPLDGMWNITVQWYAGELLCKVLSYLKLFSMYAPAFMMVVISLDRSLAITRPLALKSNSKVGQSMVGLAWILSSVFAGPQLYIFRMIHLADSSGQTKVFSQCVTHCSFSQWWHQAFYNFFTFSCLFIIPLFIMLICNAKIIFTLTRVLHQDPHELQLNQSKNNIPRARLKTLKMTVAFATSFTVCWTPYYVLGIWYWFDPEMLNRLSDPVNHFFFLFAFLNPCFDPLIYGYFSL
Chain of D(2) dopamine receptor (Homo sapiens) (P14416 whole entry, looked up): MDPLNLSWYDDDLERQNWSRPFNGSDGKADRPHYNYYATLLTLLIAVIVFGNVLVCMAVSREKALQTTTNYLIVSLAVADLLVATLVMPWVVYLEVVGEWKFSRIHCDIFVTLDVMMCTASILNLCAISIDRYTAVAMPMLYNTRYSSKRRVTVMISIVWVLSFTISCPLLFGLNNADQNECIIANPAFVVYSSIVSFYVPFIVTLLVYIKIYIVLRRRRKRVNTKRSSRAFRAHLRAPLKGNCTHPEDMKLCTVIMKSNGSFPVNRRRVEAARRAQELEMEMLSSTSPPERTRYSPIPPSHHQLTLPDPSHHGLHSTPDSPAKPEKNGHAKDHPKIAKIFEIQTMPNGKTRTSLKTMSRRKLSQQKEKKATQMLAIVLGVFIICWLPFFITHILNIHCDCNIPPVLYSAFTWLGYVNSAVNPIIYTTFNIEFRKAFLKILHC

With `Nc1nc(=S)c2[nH]cnc2[nH]1`, the Potency in test [1] was 66.8 µM (active) and inactive. The Potency result in test [2], in [3], in test [4], in test [5], in test [6] and in [7] was “inactive” each time. Moreover, the Potency entry in [8] and in test [9] was “inactive” throughout.
With `O=c1c(O)c(-c2ccc(O)c(O)c2)oc2cc(O)cc(O)c12`, the Potency result in test [1], in test [10], in test [2], in test [3], in test [11] and in [12] was “inactive” in each case. The Potency result in test [4], in [5], in test [13], in test [14], in test [15] and in test [16] was “inactive” throughout. Further, the Potency result in test [17], in test [18], in [19], in test [7], in [8] and in [9] was “inactive” in each case.
As for `COC1=CC(=O)C[C@@H](C)[C@]12Oc1c(Cl)c(OC)cc(OC)c1C2=O`, the Potency result in [1], in test [2], in test [3], in test [4], in test [6] and in test [18] was “inactive” throughout. Moreover, the Potency result in [19], in test [7], in test [8] and in test [9] was “inactive” in each case.
Regarding `CCOC(=O)NNc1nncc2ccccc12`, the Potency result in test [1], in [2], in [3], in [11], in [5] and in test [13] was “inactive” each time. The Potency result in [14], in test [20], in test [15], in test [17], in test [6] and in test [18] was “inactive” throughout. The Potency result in test [19], in test [7] and in test [8] was “inactive” in each case.
For `c1ccc2c(c1)ccc1ccccc12`, the Potency result in test [1], in test [2], in [3], in test [11], in test [12] and in [5] was “inactive” throughout. In addition, the Potency entry in test [13], in test [14], in test [20], in test [15], in test [16] and in [17] was “inactive” in each case. The Potency result in [6], in test [18], in test [19], in test [8] and in test [9] was “inactive” throughout.
For `CCCCCCCC/C=C\CCCCCCCC(=O)O`, the Potency entry in test [1], in test [10], in [2], in [3], in test [11] and in [12] was “inactive” each time. The Potency result in [4], in [5], in test [13], in [14], in test [20] and in test [15] was “inactive” each time. Further, the Potency result in test [16], in [17], in test [6], in [18], in test [19] and in test [7] was “inactive” each time. In [8], the Potency result is “inactive”.
Regarding `CC1(C)O[C@@H]2C[C@H]3[C@@H]4CCC5=CC(=O)C=C[C@]5(C)[C@@]4(F)[C@@H](O)C[C@]3(C)[C@]2(C(=O)CO)O1`, the Potency entry in test [1], in [3], in test [11], in test [12], in test [4] and in test [13] was “inactive” each time. The Potency entry in [14], in test [18], in test [19], in test [8] and in test [9] was “inactive” throughout.
Turning to `CCCCC(CC)COC(=O)CCCCC(=O)OCC(CC)CCCC` (centres undefined), the Potency entry in test [1], in [10], in test [2], in test [3], in test [12] and in [4] was “inactive” throughout. Moreover, the Potency entry in [5], in [13], in [14], in test [20], in test [15] and in test [16] was “inactive” each time. The Potency entry in test [6], in test [18], in test [19], in test [7], in test [8] and in [9] was “inactive” in each case.
For the compound `O=C1CCCCCN1`, the Potency entry in test [1], in test [10], in [3], in test [11], in test [12] and in test [4] was “inactive” in each case. Besides, the Potency result in test [5], in test [13], in test [14], in test [20], in test [15] and in test [16] was “inactive” throughout. In addition, the Potency result in [17], in test [18], in test [19], in [8] and in [9] was “inactive” throughout.

(Values after PubChem BioAssay (Tox21).)
